# Reference: the supplement of paper PMC8253809
# “And” between values parts separate entries of the source, which are not always exact repeats. Equal values may be shown once.
# Columns and labels:
# Experiment in all cases: growth inhibition (% activity, log2 RLU normalised to DMSO / staurosporine); higher = more growth inhibition
# Settings in all cases: 33 µM
# DIPGX29 = system: DIPGX29 (H3.3 K27M diffuse intrinsic pontine glioma line)
# Procedure, shortened: (§1)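 Cells (pHGG lines and H9-derived neural stem cells) were plated on Geltrex-coated 384-well plates and exposed to approved drugs at a single final concentration of about 33 μM, in triplicate, for 7 days at 37 °C, 5% CO2. Log2-transformed CellTiter-Glo luminescence was normalised per plate to % activity between solvent and positive control wells, and the growth-inhibition value is the median over replicates.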
# DIPGX37 = system: DIPGX37 (H3.3 K27M diffuse intrinsic pontine glioma line)
# Procedure, shortened: as §1
# DIPGX7 = system: DIPGX7 (H3.3 K27M diffuse intrinsic pontine glioma line)
# Procedure, shortened: as §1
# DIPGX9 = system: DIPGX9 (diffuse intrinsic pontine glioma line)
# Procedure, shortened: as §1
# HGGX39 = system: HGGX39 (paediatric high-grade glioma line)
# Procedure, shortened: as §1
# HGGX6 = system: HGGX6 (H3.3 G34R paediatric high-grade glioma line)
# Procedure, shortened: as §1
# HNSC = system: HNSC
# Procedure, shortened: as §1
# SUDIPGIV = system: SUDIPGIV (diffuse intrinsic pontine glioma line)
# Procedure, shortened: as §1
# SUDIPGVI = system: SUDIPGVI (diffuse intrinsic pontine glioma line)
# Procedure, shortened: as §1
# SUDIPGXIII = system: SUDIPGXIII (diffuse intrinsic pontine glioma line)
# Procedure, shortened: as §1
SMILES,growth inhibition (DIPGX29),growth inhibition (DIPGX37),growth inhibition (DIPGX7),growth inhibition (DIPGX9),growth inhibition (HGGX39),growth inhibition (HGGX6),growth inhibition (HNSC),growth inhibition (SUDIPGIV),growth inhibition (SUDIPGVI),growth inhibition (SUDIPGXIII)
c1ccc2[nH]c(-c3cscn3)nc2c1,-1.25%,0.956%,-0.782%,0.56%,0.84%,1.32%,-1.65%,0.977%,1.13%,0.000357%
CC(=O)Oc1ccc(C(c2ccc(OC(C)=O)cc2)c2ccccn2)cc1,2.78%,3.71%,5.33%,8.29%,20.8%,3.52%,4.99%,18.7%,3.8%,5.98%
Cn1ccnc1S,-2.03%,-0.808%,-1.31%,-0.195%,-0.799%,-0.968%,-4.2%,-2.69%,-1.6%,-8.17%
CCN1CCN(C(=O)NC(C(=O)NC2C(=O)N3C(C(=O)O)=C(CSc4nnnn4C)CSC23)c2ccc(O)cc2)C(=O)C1=O (stereo not given),-4.55%,0.256%,-3.04%,-2.18%,0.547%,-2.32%,-1.87%,-3.07%,-2.25%,-0.109%
O=S(=O)(O)c1cc(O)ccc1O,-4.18%,-4.39%,-0.642%,-3.41%,-5.27%,-3.97%,13.9%,-3.95%,-12.4%,1.53%
O=P(O)(O)C(O)(Cc1cccnc1)P(=O)(O)O,0.184% and -0.127%,-0.218% and -0.408%,2.03% and 0.167%,0.335% and 1.09%,3.43% and 1.8%,2.06% and -1.19%,2.32% and -0.808%,-0.292% and 0.354%,-0.685% and 2.28%,-0.822% and -0.975%
O=C(Nc1ccccc1)OCC(CN1CCCCC1)OC(=O)Nc1ccccc1 (stereo not given),-1.04%,-3.49%,-0.617%,-1.45%,-2.3%,-1.35%,9.66%,-3.64%,-7.72%,1.16%
CN(C)CCN(Cc1ccccc1)c1ccccn1,1.64%,2.34%,0.0331%,3.36%,5.32%,0.326%,-1.72%,-0.134%,1.29%,2.37%
O=C(O)C(=O)O.[NH-]C1CCCCC1[NH-].[Pt+2] (stereo not given),-0.101%,2.05%,-0.541%,7.2%,-0.76%,1.66%,1.98%,-1.88%,0.474%,1.07%
CO/N=C(\C(=O)N[C@@H]1C(=O)N2C(C(=O)O)=C(CSC(=O)c3ccco3)CS[C@H]12)c1csc(N)n1,-1.65%,1.16%,-1.04%,-0.83%,0.968%,-1.16%,-1.6%,1.14%,-0.598%,0.953%
COc1ccc(/C=C/C(=O)Nc2ccccc2C(=O)O)cc1OC,-0.16%,2.16%,1.32%,-0.609%,-0.29%,-0.75%,3.65%,0.158%,-5.28%,-1.02%
Nc1nc2c(ncn2COC(CO)CO)c(=O)[nH]1,-0.593%,2.32%,-1.01%,1.05%,1.32%,1.03%,-1.32%,-0.797%,-0.103%,1.94%
C=C[C@]1(C)C[C@@H](OC(=O)CS[C@@H]2C[C@H]3CC[C@@H](C2)N3C)[C@]2(C)[C@H](C)CC[C@]3(CCC(=O)[C@H]32)[C@@H](C)[C@@H]1O,4.15%,2.94%,3.25%,4.84%,11.9%,5.9%,7.78%,12%,5.01%,5.37%
CC(C)(C)c1nc(-c2cccc(NS(=O)(=O)c3c(F)cccc3F)c2F)c(-c2ccnc(N)n2)s1,0.794%,4.39%,2.8%,1.94%,5.46%,4.05%,22.9%,-0.469%,-1.37%,-0.13%
CC(=O)OCC[N+](C)(C)C,1.68%,3.32%,3.73%,1.49%,1.63%,1.69%,4.52%,1.04%,2.81%,-0.303%
Cc1ccnc(NS(=O)(=O)c2ccc(N)cc2)n1,0.307%,1.2%,-0.936%,0.0876%,1.13%,-0.277%,-0.552%,0.606%,0.117%,1.12%
CC(C)CN(C[C@@H](O)[C@H](Cc1ccccc1)NC(=O)O[C@H]1CO[C@H]2OCC[C@H]21)S(=O)(=O)c1ccc(N)cc1,-2.82%,-0.683%,-0.244%,-0.934%,-1.58%,0.0431%,-4.53%,-3.11%,-1.79%,1.1%
c1ccc(CN(CC2=NCCN2)c2ccccc2)cc1,1.93%,1.36%,0.575%,3.38%,1.53%,0.0328%,0.623%,-2.17%,3.06%,0.969%
CC(C)[C@H](N)C(=O)OCC(CO)OCn1cnc2c(=O)[nH]c(N)nc21 (stereo not given in full),-0.214%,1.96%,-0.125%,0.141%,0.816%,-2.7%,0.0503%,0.2%,-2.51%,1.45%
N=C(N)N,-0.83%,2.64%,1.54%,0.0493%,0.625%,-0.897%,7.78%,1.72%,-0.000495%,-1.47%

SMILES,growth inhibition (DIPGX29),growth inhibition (DIPGX37),growth inhibition (DIPGX7),growth inhibition (DIPGX9),growth inhibition (HGGX39),growth inhibition (HGGX6),growth inhibition (HNSC),growth inhibition (SUDIPGIV),growth inhibition (SUDIPGVI),growth inhibition (SUDIPGXIII)
CCOC(=O)c1c(C)n(C)c2ccc(O)cc12,0.475%,0.373%,0.137%,-1.16%,1.77%,1.27%,-0.219%,0.902%,-0.0936%,-1.54%
CN(C)CCCC1(c2ccc(F)cc2)OCc2cc(C#N)ccc21 (stereo not given),1.68%,3.31%,3.03%,1.7%,2.63%,3.21%,-0.115%,1.18%,1.71%,0.506%
COc1cc2nc(N(C)CCCNC(=O)C3CCCO3)nc(N)c2cc1OC (stereo not given),0.0156%,1.16%,-0.0243%,0.217%,-0.734%,1.08%,-0.343%,-0.994%,1.28%,1.78%
O=C1N=C(O)NC1(c1ccccc1)c1ccccc1,0.482% and -0.485%,2.42% and 3.19%,1.26% and 0.465%,0.659% and -0.0101%,1.57% and 1.18%,2.58% and 1.56%,0.737% and -1.81%,-0.112% and -1.42%,1.87% and 2.15%,-17.1%
CCCCCCCCOc1ccccc1C(=O)Nc1ccc(C(=O)OCC[N+](C)(CC)CC)cc1,1.1%,-1.75%,3.53%,2.15%,53.7%,10.8%,1.89%,4.07%,-1.27%,2.78%
CCOc1cc(N)c(Cl)cc1C(=O)NCC1CN(Cc2ccc(F)cc2)CCO1 (stereo not given),-0.0532%,1.06%,0.919%,1.54%,1.87%,0.0657%,1.23%,0.346%,1.9%,1.85%
Cc1nnc(C(=O)NC(C)(C)c2nc(C(=O)NCc3ccc(F)cc3)c(O)c(=O)n2C)o1,1.77%,-0.226%,2.62%,2.15%,2.25%,-0.564%,4.29%,-0.0786%,2.47%,0.152%
CC1(C)Cc2c(-c3ccccc3)c(-c3ccc(Cl)cc3)c(CC(=O)O)n2C1,1.89%,3.9%,3.38%,1.48%,2.51%,-0.994%,8.73%,1.41%,1.99%,1.12%
CNCCC(Oc1ccc(C(F)(F)F)cc1)c1ccccc1 (stereo not given),8.11%,2.62%,1.4%,0.851%,2.21%,0.48%,1.75%,1.62%,0.57%,2.42%
O=C1c2ccccc2C(=O)C1c1ccccc1,-0.501%,-1.03%,-0.877%,-0.146%,1.52%,0.118%,-1.43%,0.701%,0.683%,0.357%
COC(=O)/C=C/C(=O)OC,-1.63%,0.743%,-0.432%,-0.334%,0.42%,-3.26%,6.49%,-2.1%,-1%,1.57%
NNC(=O)c1ccncc1.Nc1ccc(C(=O)O)c(O)c1,0.532%,2.72%,1.7%,2.6%,2.23%,1.63%,-0.818%,0.972%,3.47%,-1.36%
Cc1cc(NS(=O)(=O)c2ccc(N)cc2)no1,-4.18%,-1.05%,-1.62%,-1.67%,-2.37%,-4.13%,1.76%,-3.28%,-3.16%,-0.124%
CCCCCCCCCCCCCCCCCCCCCCO,0.193%,0.0924%,-0.407%,0.0399%,-0.179%,0.445%,1.03%,-1.18%,1.92%,1.68%
NC(=O)c1ncn([C@@H]2O[C@H](CO)[C@@H](O)[C@H]2O)n1,-0.559%,0.551%,0.987%,0.303%,1.53%,0.756%,-0.0938%,-0.992%,2.19%,0.78%
CC(C)OC(=O)C(C(=O)OC(C)C)=C1SC=CS1,12.7%,6.67%,26.1%,4.32%,8.43%,13.3%,43.7%,16.3%,-3.26%,2.97%
Cc1ccc(C(=O)c2ccc(CC(=O)O)n2C)cc1,-0.189%,-0.055%,0.146%,0.57%,0.449%,-0.641%,2.18%,-4%,1.82%,-0.302%
CCc1c2c(nc3ccc(OC(=O)N4CCC(N5CCCCC5)CC4)cc13)-c1cc3c(c(=O)n1C2)COC(=O)[C@]3(O)CC,6.04% and 11.2%,2.87% and 1.26%,5% and 16.3%,7.83% and 32.1%,13.7% and 30.1%,7.49% and 10.4%,55.3% and 54.4%,49.3% and 46.9%,1.04% and 3.21%,-12% and 3.28%
C[C@]12C=CC(=O)N[C@@H]1CC[C@@H]1[C@@H]2CC[C@]2(C)[C@@H](C(=O)Nc3cc(C(F)(F)F)ccc3C(F)(F)F)CC[C@@H]12,-0.354%,-0.558%,-0.437%,0.309%,0.618%,1.03%,-1.51%,-0.237%,-0.00919%,-0.463%
CC[C@H]1OC(=O)[C@H](C)[C@@H](O[C@H]2C[C@@](C)(OC)[C@@H](O)[C@H](C)O2)[C@H](C)[C@@H](O[C@@H]2O[C@H](C)C[C@H](N(C)C)[C@H]2O)[C@](C)(O)C[C@@H](C)CN(C)[C@H](C)[C@@H](O)[C@]1(C)O,2.6% and 0.58%,0.972% and 0.639%,2.78% and -0.0129%,0.764% and 1.25%,1.94% and 0.554%,0.417% and 2.15%,-0.827% and -1.61%,-0.232% and -0.687%,-6.26% and 1.06%,1.93% and -0.434%
